Vif inh – blocks HIV Vif function. HEK293T cells, Vif self-association by quenched fluorescence, imaging, 24 h. inhibition, % at 7.49 µM. 340,000 tested, 0.35% active. AID 602346; in the data active means inhibition above about 50%, passing the limit was not always enough; inconclusive means no clear call, values can overlap the other calls; inactive means below about 31%
RAD54 branch – inhibitors of human RAD54 branch migration | Q92698 | 360,000 tested, 0.14% active | RAD54 Holliday junction branch migration, FAM/BHQ fluorescence | inhibition, % at 10.4 µM;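 active means mean normalized replicate activity at least 40 and at least half of replicates scoring 40 or more; inconclusive means only one of the two criteria met; inactive means mean below 40 and under half of replicates reaching 40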;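 further: inhibitors cause a drop in the FAM fluorescence signal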
N-glyco inh – blocks N-linked glycosylation in D54 reporter cells; D54 ERlucT glycosylation luciferase reporter, 24 h; percent of 100 nM tunicamycin response; reporter increase, % at 12.5 µM; 360,000 tested, 0.23% active; AID 588692;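 active means mean luciferase reporter signal, scaled so untreated is 0 and the glycosylation-blocking control 100, at or above a set limit in every replicate; inconclusive means mean reaches the limit but not every replicate does; inactive means mean below the limit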;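 further: luciferase carries N-glycosylation sites so blocking glycosylation raises the light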
ABCB6 inh 2 – human ABCB6 transporter inhibition | fluorescence ratio to DMSO, % at 10 µM | K562-ABCB6 porphyrin accumulation, flow cytometry, 1 h; hits give low values | Q9NP58 | 360,000 tested, 0.19% active;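 active means fluorescence ratio to DMSO below 75%, the collection mean minus 3 SD; inconclusive means too few cells collected in the well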;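 further: signal is porphyrin accumulated inside mitochondria; lower ratio means ABCB6 inhibition with less porphyrin fluorescence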
Target sequence (Q9NP58 whole entry, looked up): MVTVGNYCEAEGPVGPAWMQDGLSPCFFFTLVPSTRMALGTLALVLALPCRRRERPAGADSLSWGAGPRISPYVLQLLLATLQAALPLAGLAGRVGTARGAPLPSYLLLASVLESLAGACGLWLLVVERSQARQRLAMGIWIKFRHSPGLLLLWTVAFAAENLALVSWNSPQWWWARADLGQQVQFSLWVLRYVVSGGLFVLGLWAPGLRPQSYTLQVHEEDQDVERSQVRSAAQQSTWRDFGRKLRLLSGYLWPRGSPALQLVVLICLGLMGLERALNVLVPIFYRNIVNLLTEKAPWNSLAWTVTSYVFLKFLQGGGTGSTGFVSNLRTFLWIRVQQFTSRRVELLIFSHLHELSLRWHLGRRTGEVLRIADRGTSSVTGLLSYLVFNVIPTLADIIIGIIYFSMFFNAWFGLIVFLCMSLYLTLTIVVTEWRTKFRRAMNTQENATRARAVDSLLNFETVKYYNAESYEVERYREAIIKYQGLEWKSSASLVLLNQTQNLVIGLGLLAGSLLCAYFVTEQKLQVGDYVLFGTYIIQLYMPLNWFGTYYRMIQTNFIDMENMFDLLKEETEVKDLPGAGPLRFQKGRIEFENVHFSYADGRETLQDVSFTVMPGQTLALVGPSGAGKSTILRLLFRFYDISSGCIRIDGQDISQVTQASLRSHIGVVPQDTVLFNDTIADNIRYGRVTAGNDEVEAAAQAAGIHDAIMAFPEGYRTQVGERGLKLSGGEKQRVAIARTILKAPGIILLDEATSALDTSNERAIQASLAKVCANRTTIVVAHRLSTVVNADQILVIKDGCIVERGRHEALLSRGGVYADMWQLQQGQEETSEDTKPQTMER
Myeloid diff MLP – myeloid differentiation induction. ER-HoxA9 myeloid progenitors, lysozyme-GFP differentiation, flow cytometry. calls only at 10 µM. 360,000 tested, 1% active. AID 624256;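 active means normalized GFP-positive differentiation at or above the plate's own cutoff, the solvent-only control mean plus 3 SD; inconclusive means no clear call, values can overlap the other calls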;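 further: cells exposed to compound for four days before flow analysis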
ABCB6 blocker 1 – human ABCB6 transporter inhibition; K562-ABCB6 porphyrin accumulation, flow cytometry, 1 h; hits give low values; ratio response (% of DMSO), % at 10 µM; AID 602430; shares compounds with ABCB6 inh 2; 700 tested, under 10 active;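 active means repeat-averaged ratio response below 75% of DMSO, the collection mean minus 3 SD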;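 further: median porphyrin fluorescence at 575 nm with 488 nm excitation from mitochondria; lower ratio means less porphyrin signal so ABCB6 inhibition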
Large screens that a line does not name were inactive (follow-up assays come after a bar, where shown). An excerpt weighted towards active compounds, which were near 1.6% of everything screened.

CCOc1ccc(-c2cc(C(=O)N3CCN(c4ccccn4)CC3)c3ccccc3n2)cc1	Myeloid diff MLP inconclusive
CN(C)C1=NC[C@H](Cc2ccccc2)N1CC1CCCC1	ABCB6 inh 2 72 | ABCB6 blocker 1 inactive
CO[C@H]1CN(C)C(=O)c2cc(NC(C)=O)ccc2OC[C@@H](C)N(C(=O)CN2CCOCC2)C[C@@H]1C	none (no result: Vif inh, N-glyco inh, ABCB6 inh 2, Myeloid diff MLP)
Cc1ccc(C(=O)Cc2ccccc2)c(O)c1	none
Cc1cccc(/C=C2\Sc3ccc(C(=O)N4CCC(C)CC4)cc3N(C)C2=O)c1	ABCB6 inh 2 13, Myeloid diff MLP inconclusive | ABCB6 blocker 1 inactive
Nc1nonc1-n1nncc1-c1ccccc1	ABCB6 inh 2 6.0 | ABCB6 blocker 1 inactive
Cc1ccccc1-c1cnc(C(O)c2cccc(C)c2C)[nH]1 (stereo unspecified)	ABCB6 inh 2 70 | ABCB6 blocker 1 inactive
CN(C)CC(=O)N[C@@H]1CC[C@@H](CCn2cc(C3CC3)nn2)O[C@@H]1CO	none (no result: Vif inh, N-glyco inh, ABCB6 inh 2, Myeloid diff MLP)
CN(C(=O)C1CCCCC1)C1CCS(=O)(=O)C1 (stereo unspecified)	none (no result: Vif inh)
CCc1cc(=O)oc2c(C)c(OCC(=O)N3CCCc4ccccc43)ccc12	ABCB6 inh 2 74 | ABCB6 blocker 1 inactive
C[C@H]1CN([C@@H](C)CO)C(=O)c2cc(NS(=O)(=O)c3ccccc3)ccc2O[C@@H]1CN(C)C(=O)Nc1cccc2ccccc12	none (no result: Vif inh, N-glyco inh, ABCB6 inh 2, Myeloid diff MLP)
C[C@@H]1CN([C@@H](C)CO)C(=O)c2cc(C3=CCCCC3)cnc2O[C@H]1CN(C)C(=O)Nc1ccc(F)cc1	none (no result: Vif inh, N-glyco inh, ABCB6 inh 2, Myeloid diff MLP)
COc1ccc(C2(CNC(=O)c3cc(OC)c(OC)c(OC)c3)CCCC2)cc1OC	N-glyco inh 34.6
C[C@H]1CN([C@@H](C)CO)C(=O)c2cc(NC(=O)Nc3ccc(F)cc3)ccc2O[C@@H]1CN(C)Cc1ccccc1	none (no result: Vif inh, N-glyco inh, ABCB6 inh 2, Myeloid diff MLP)
COc1ccc(N(CC(=O)Nc2c(C)n(C)n(-c3ccccc3)c2=O)S(=O)(=O)c2ccc(F)cc2)cc1	none (no result: RAD54 branch)
CCn1ncc(C2=NOC(C(=O)NCC(C)C)C2)c1C (stereo unspecified)	none (no result: RAD54 branch)
COc1ccccc1C1CCN(Cc2cccc3ccccc23)CC1	ABCB6 inh 2 68 | ABCB6 blocker 1 inactive
C[C@]12CCC(=O)CC1CCC1C2CC[C@@]2(C)C1CC[C@@]21CCO1 (stereo partly specified)	Myeloid diff MLP active
C[C@@H]1CN([C@H](C)CO)C(=O)c2cc(NC(=O)Cc3ccccc3)ccc2O[C@@H](C)CCCCO[C@H]1CN(C)Cc1ccc(C(F)(F)F)cc1	none (no result: Vif inh, N-glyco inh, ABCB6 inh 2, Myeloid diff MLP)
O=C1CC(c2ccccc2)CC(O)=C1C=NCc1ccccc1Cl (stereo unspecified)	ABCB6 inh 2 15 | ABCB6 blocker 1 inactive
Cc1ccc(CNC(=O)CN(C)S(=O)(=O)c2cnc[nH]2)cc1	none
CCN1CCN(Cc2ccc(NC(=O)c3ccc(C)c(NC(=O)c4nccn4C)c3)cc2C(F)(F)F)CC1	none
C[C@@H]1CCCCO[C@H](CN(C)C(=O)Nc2cccc3ccccc23)[C@H](C)CN([C@@H](C)CO)C(=O)c2cc(NC(=O)Nc3ccc4c(c3)OCO4)ccc2O1	none (no result: Vif inh, N-glyco inh, ABCB6 inh 2, Myeloid diff MLP)
CC(C)NC(=O)Nc1cccc2c1O[C@@H](CN(C)Cc1ccc(C(=O)O)cc1)[C@H](C)CN([C@H](C)CO)C2=O	none (no result: Vif inh, N-glyco inh, ABCB6 inh 2, Myeloid diff MLP)
COc1ccc(NC(=O)C2Cc3c(-c4cccc(C(N)=O)c4)ccnc3O2)cc1OC (stereo unspecified)	none | ABCB6 blocker 1 inactive
CCCC#Cc1cnc2c(c1)C(=O)N([C@H](C)CO)C[C@H](C)[C@@H](CN(C)Cc1ccncc1)O2	none (no result: Vif inh, N-glyco inh, ABCB6 inh 2, Myeloid diff MLP)
CN(C)C(=O)C[C@H]1CC[C@H]2[C@@H](COc3ccc(NC(=O)c4cnccn4)cc3C(=O)N2C)O1	none (no result: Vif inh, N-glyco inh, ABCB6 inh 2, Myeloid diff MLP)
Cc1ccc(NS(=O)(=O)c2ccc3c(c2)n(C)c(=O)n3C)c(C)c1	none
C=CCC(=O)OCCCCCCOc1ccc(C(=O)O)cc1	none
Cc1ccc2c(c1)[C@H]1[C@H](CO2)[C@H](c2ccccc2)[C@]2(C)C(=O)Nc3ccc(F)cc3C(=O)N12	Myeloid diff MLP inconclusive
CC(C)=CCc1c(O)ccc(C(=O)Cc2ccccc2)c1O	ABCB6 inh 2 64 | ABCB6 blocker 1 inactive
CC(C)NC(=O)Nc1ccc2c(c1)C(=O)N(C)[C@H]1CC[C@H](CC(=O)NC3CCCCC3)O[C@H]1CO2	none (no result: Vif inh, N-glyco inh, ABCB6 inh 2, Myeloid diff MLP)
COc1ccccc1-c1cc2nc(NCCOc3ccccc3)ccn2n1	ABCB6 inh 2 61 | ABCB6 blocker 1 inactive
COc1ccc2c(CC(=O)N3CCN(S(=O)(=O)c4cccs4)CC3)coc2c1	none
Cc1ccccc1S(=O)(=O)NCC[C@H]1CC[C@@H](NC(=O)C2CCOCC2)[C@H](CO)O1	none (no result: Vif inh, N-glyco inh, ABCB6 inh 2, Myeloid diff MLP)
CCCCCN(C(=O)CCC(=O)OC(C)C(=O)Nc1ccccc1C)c1c(N)n(CCCC)c(=O)[nH]c1=O (stereo unspecified)	none (no result: RAD54 branch) | ABCB6 blocker 1 inactive
c1cc2c3c(cccc3c1)C(N1CCCCCC1)=N2	none
O=C(CCN1CCCCC1)N[C@@H]1CC[C@@H](CCNS(=O)(=O)c2ccccc2)O[C@H]1CO	none (no result: Vif inh, N-glyco inh, ABCB6 inh 2, Myeloid diff MLP)
COc1ccc(S(=O)(=O)N(C)C[C@@H]2Oc3ccc(NS(C)(=O)=O)cc3CC(=O)N([C@H](C)CO)C[C@H]2C)cc1	none (no result: Vif inh, N-glyco inh, ABCB6 inh 2, Myeloid diff MLP)
COc1ccc2c(CC(=O)N3CCN(S(=O)(=O)c4ccc(F)cc4)CC3)coc2c1	Myeloid diff MLP active
Fc1cccc(NCc2cn3ccccc3n2)c1	none
N#CC(=Cc1cccs1)c1nc(-c2ccc(Cl)cc2)cs1	Vif inh inconclusive
CCC(=O)N(C)C[C@H]1Oc2cc(-c3ccc(C#N)cc3)ccc2S(=O)(=O)N([C@@H](C)CO)C[C@H]1C	none (no result: Vif inh, N-glyco inh, ABCB6 inh 2, Myeloid diff MLP)
Cc1ccc(NC(=O)c2sc3ncn(CC(=O)N4CCOCC4)c(=O)c3c2C)c(Br)c1	none | ABCB6 blocker 1 inactive
C[C@@H]1CCCCO[C@H](CN(C)C)[C@H](C)CN([C@@H](C)CO)C(=O)c2cc(NC(=O)Nc3ccccc3)ccc2O1	none (no result: Vif inh, N-glyco inh, ABCB6 inh 2, Myeloid diff MLP)
CS(=O)(=O)Nc1cccc(NC(=O)C2Cc3c(-c4cccc(C(N)=O)c4)ccnc3O2)c1 (stereo unspecified)	ABCB6 inh 2 61 | ABCB6 blocker 1 inactive
CC(C(=O)NC1C=CS(=O)(=O)C1)N1C(=O)/C(=C\c2ccccc2)SC1=S (stereo unspecified)	none
CCC(=O)N1C[C@@H](C)[C@H](OC)CN(C)C(=O)c2ccc(NC(=O)C3CCOCC3)cc2OC[C@H]1C	none (no result: Vif inh, N-glyco inh, ABCB6 inh 2, Myeloid diff MLP)
CN(C)c1ccc(/C=C2/C[N+](C)(C)C/C(=C/c3ccc(N(C)C)cc3)C2=O)cc1	none (no result: RAD54 branch, Myeloid diff MLP)
